Several values for one entry are separate records, joined by “and”; a condition that tells them apart may be missing. Identical values can stand only once. Compounds without any hit were thinned out: in the full panel of roughly 79,000, 15% have a hit. Where a structure was tested more than once in an assay, its records may differ in their call. Activity calls are given as the source filed them. Rule as the data show it: active = growth inhibition above about 70%; inactive = the rest.
Assays:
[1] = NCI Yeast Anticancer Drug Screen. Data for the rad50 strain (AID 155);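 also: 0% = growth of vehicle-only cultures of the same strain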; conditions: S. cerevisiae rad50 strain growth inhibition; at 50.0 µM; stronger effect = higher value
Procedure, shortened: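 A DNA repair-deficient yeast mutant serves as the test organism; compound-induced growth inhibition is calculated against vehicle-treated cells.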

[2] = NCI Yeast Anticancer Drug Screen. Data for the mec2-1 strain (AID 157); conditions: S. cerevisiae mec2-1 strain, at 50.0 µM, stronger effect = higher value
Procedure, shortened: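 Yeast mec2-1 mutant treated with compound. Readout: growth inhibition vs vehicle controls.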

[3] = NCI Yeast Anticancer Drug Screen. Data for the sgs1 mgt1 strain (AID 161);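 also: 0% = growth of cultures given vehicle only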; conditions: S. cerevisiae sgs1 mgt1 strain, at 50.0 µM, stronger effect = higher value
Procedure, shortened: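 Mutant yeast exposed to compound; growth scored against vehicle-only wells.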

[4] = NCI Yeast Anticancer Drug Screen. Data for the cln2 rad14 strain (AID 165);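 also: 0% = growth equal to vehicle treated cultures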; conditions: S. cerevisiae cln2 rad14 strain, at 50.0 µM, stronger effect = higher value
Procedure, shortened: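 cln2 rad14 yeast strain; compound exposure; growth inhibition read vs vehicle controls.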

[5] = NCI Yeast Anticancer Drug Screen. Data for the bub3 strain (AID 167); conditions: S. cerevisiae bub3 mutant strain, at 50.0 µM, stronger effect = higher value
Procedure, shortened: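 Inhibition values come from growth of compound-treated mutant yeast normalised to vehicle-treated controls.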

[6] = NCI Yeast Anticancer Drug Screen. Data for the mlh1 rad18 strain (AID 175); conditions: S. cerevisiae mlh1 rad18 strain growth inhibition; at 50.0 µM; stronger effect = higher value
Procedure, shortened: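 Yeast w/ defined DNA-repair lesions; compound exposure; growth vs vehicle controls → % inhibition.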

Measured: growth inhibition

[NH-]C(CO)C(=O)O.[NH-]C(CO)C(=O)O.[Pd+2] (centres undefined)
inactive: [1] -8.55% | [2] -3.9% | [3] -6.15% | [4] -7.2% | [5] -5.95% | [6] 15.9%

COC(=O)C1(C(=O)OC)ON1C(C)(C)C (centres undefined)
inactive: [1] -48.5% | [2] -17.6% | [3] -17.6% | [4] -57.8% | [5] -5% | [6] -11.6%

Cc1cc(N(CCCl)CCCl)ccc1CN1CCCN(Cc2ccc(N(CCCl)CCCl)cc2C)C1c1ccccc1O
inactive: [1] 0.25% | [2] 14.5% | [3] 11.1% | [4] -4.5% | [5] 0.05% | [6] 31.9%

CC1(C)CC(N)C(=O)c2ccccc21 (centres undefined)
inactive: [1] 7.25% | [2] -20.6% | [3] -5.6% | [4] 14.2% | [5] -4.4% | [6] 29%

CCC[CH2][Sn]([CH2]CCN(C)C)([CH2]CCN(C)C)[CH2]CCN(C)C
inactive: [1] 38.5% | [2] 8.4% | [3] 12.8% | [4] 15.2% | [5] -1.95% | [6] 28.2%

NS(=O)(=O)c1ccc([As](=O)(O)c2ccccc2)cc1
inactive: [1] 14.2% | [2] -9.35% | [3] 7.85% | [4] 15.7% | [5] 9.5% | [6] -7.75%

COc1cc2c(cc1OC)C13CCN4CC5=CCOC(CC(=O)O)C(C5CC41)C3N2 (centres undefined)
inactive: [1] 14.2% and -40.6% | [2] 26.1% and -27.1% | [3] 47.1% and -32.6% | [5] -18.6% and -38.2% | [6] 3.35% and -34.1%
91.8% (active) and 10.6% (inactive): [4]

O.O=C(O)C(=O)O.[NH2-].[Zn]
inactive: [1] -14.6% | [2] 9.25% | [3] -6.5% | [4] 35.1% | [5] -2.3% | [6] -2.05%

C[C@]12CCC(O)CC1=CC[C@@H]1[C@@H]2CC[C@]2(C)C(O)[C@H](n3ccnc3)C[C@@H]12 (some centres undefined)
inactive: [1] 30.1% | [2] 33.6% | [3] -6.05% | [4] 25.1% | [5] -11.7% | [6] -13.4%

Oc1ccc(C(O)C2CCCCN2)cc1O (centres undefined)
inactive: [1] -10.5% | [2] -20.9% | [3] -0.25% | [4] -17.9% | [5] -16.8% | [6] -0.45%

c1ccc([C@H]2N[C@@H]2c2ccccn2)cc1
inactive: [1] 22.6% | [2] 32.5% | [3] 32.5% | [4] -4.35% | [5] 19.5% | [6] 13.2%

CN(C)C(=O)c1cc(N(CCCl)CCCl)c([N+](=O)[O-])cc1[N+](=O)[O-]
inactive: [1] -2.75% | [2] -10.1% | [3] -3.35% | [4] 2.3% | [5] -13.6% | [6] 0.3%

CC12CC3OC(=O)C1COC14OC5(C2C1=O)C(O)(CCC1C4CC(O)C2(O)CC=CC(=O)C12C)C(=O)OC35C (centres undefined)
inactive: [1] 5.85% | [2] 7.95% | [3] 8.3% | [4] 11.2% | [5] -1.3% | [6] -40.8%

CC1CN=C(Nc2ccc(F)c(Cl)c2)S1 (centres undefined)
inactive: [1] -14.4% | [2] -16.1% | [3] -44.9% | [4] 8.65% | [5] -0.25% | [6] -22.9%

CC(=O)O.CC(=O)O.[Co+2].[NH-]C(CCC(N)=O)C(=O)O.[NH-]C(CCC(N)=O)C(=O)O (centres undefined)
inactive: [1] 15.2% | [2] 13.4% | [3] 34.2% | [4] -4% | [5] 22.3% | [6] 19.9%

Cc1nc2ccccc2[se]1
inactive: [1] -33.4% | [2] -32.5% | [3] -3.5% | [4] 3.5% | [5] 35.7% | [6] -18.1%

O=NN1CCCC1C(=O)O (centres undefined)
inactive: [1] -10.8% and 0.75% | [2] -16.6% and -11.8% | [3] -14.2% and -12% | [4] 10.1% and 3.9% | [5] 3.45% and 1.65% | [6] -14% and -2.15%

CC(C)CNP(=S)(NCC(C)C)c1ccccc1
inactive: [1] 4.5% | [2] 12.9% | [3] 6.7% | [4] 5.55% | [5] 18.9% | [6] 21.3%

C/C=C/CC1(C(C)C)C(=O)NC(=O)NC1=O
inactive: [1] 8.6% and 18.7% | [2] 11.2% and 8% | [3] -4.2% and 10.8% | [4] 3.8% and 10.6% | [5] -1.25% and 1.2% | [6] -1.65% and 8.4%

Source: PubChem BioAssay (NCI)
